Results filed as inconclusive are left out. Entries that show only a call come without a potency. The source made the active and inactive calls. Unless noted, the call rests on the fitted dose curve.
Tests used:
[1] = qHTS assay to identify small molecule agonists of the vitamin D receptor (VDR) signaling pathway - cell viability counter screen (AID 743224; active means well fitted curve in the direction sought with a large enough effect in the repeat runs; an effect the other way counts as inactive or inconclusive; further: nearly all actives have a fitted effect of over 50% in size; further: potency means the concentration at half of the fitted maximal effect)
Outline: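 VDR-bla cells, 4 h after plating, exposed to compounds for 16 h at 37C; viability then read in the same wells as CellTiter-Glo luminescence after 30 min at room temperature, following the bla FRET read.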

[2] = qHTS assay to identify small molecule antagonists of the vitamin D receptor (VDR) signaling pathway - cell viability counter screen (AID 743225; active means well fitted curve in the direction sought with a large enough effect in the repeat runs; an effect the other way counts as inactive or inconclusive; further: nearly all actives have a fitted effect of over 50% in size; further: potency means the concentration at half of the fitted maximal effect)
Outline: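 Viability counter screen run in the same wells as the beta-lactamase reporter assay: HEK 293T VDR-UAS-bla cells, 16 h compound exposure at 37C with 3 nM (final) 1-alpha,25-dihydroxyvitamin D3. CellTiter-Glo luminescence, 30 min, room temperature.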

[3] = qHTS assay to identify small molecule agonists of the endoplasmic reticulum stress response signaling pathway (AID 1159516; active means well fitted activation curve with a large enough effect in the signal ratio in the repeat runs, not every such curve was filed as active; the % refers to the signal ratio)
Outline: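 CellSensor ESRE-bla HeLa cells, 1,500 per well, plated overnight, then exposed to compounds for 5 hr at 37 C. Beta-lactamase reporter read with LiveBLAzer B/G FRET substrate after 2 hr at room temperature, 405 nm excitation, 460 and 530 nm emission.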

[4] = qHTS assay to identify small molecule agonists of the endoplasmic reticulum stress response signaling pathway - cell viability counter screen (AID 1159517); further: nearly all actives have a fitted effect of over 50% in size; further: potency means the concentration at half of the fitted maximal effect
Outline: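 CellTiter-Glo was added to wells already read for beta-lactamase FRET, and luminescence was recorded 30 min later. Cells: ESRE-bla HeLa, 1,500 per well, compound exposure 5 hr at 37 C.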

[5] = qHTS assay to identify small molecule antagonists of the retinoid-related orphan receptor gamma (ROR-gamma) signaling pathway - cell viability counter screen (AID 1159520; active means well fitted curve in the direction sought with a large enough effect in the repeat runs; an effect the other way counts as inactive or inconclusive; further: nearly all actives have a fitted effect of over 50% in size; further: potency means the concentration at half of the fitted maximal effect)
Outline: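 Tet-on ROR gamma CHO cells (1,000/well) were plated 4 hr, given compounds in DMSO for 2 hr at 37 C, then induced with 1 uM final doxycycline for 16 hr. Viability was read as ATP by CellTiter-Glo luminescence after 30 min.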

[6] = target: Nuclear receptor ROR-gamma (Homo sapiens) (UniProt P51449); assay: qHTS assay to identify small molecule antagonists of the retinoid-related orphan receptor gamma (ROR-gamma) signaling pathway (AID 1159521; active means well fitted curve in the direction sought with a large enough effect in the repeat runs; an effect the other way counts as inactive or inconclusive; further: nearly all actives have a fitted effect of over 50% in size; further: potency means the concentration at half of the fitted maximal effect)
Outline: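 Luminescence readout (ONE-Glo, 30 min RT) after 16 h doxycycline induction; loss of signal scored as antagonism. CHO cells with TET-inducible RORγ and RORE-LUC reporter; compounds added 2 h before 1 uM final doxycycline.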

[7] = qHTS assay to identify small molecule agonists of the AP-1 signaling pathway - cell viability counter screen (AID 1159525); further: nearly all actives have a fitted effect of over 55% in size; further: potency means the concentration at half of the fitted maximal effect
Outline: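 ME-180 AP-1-bla, 2500 cells/well, Opti-MEM + 0.5% dialyzed FBS; overnight 37 °C; cpd 15-pt titration, 5 h 37 °C; CellTiter-Glo 30 min RT; luminescence read; normalised to TOAB and DMSO controls.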

[8] = qHTS assay to identify small molecule agonists of the AP-1 signaling pathway (AID 1159526)
[9] = target: Retinoic acid receptor RXR-alpha (Homo sapiens) (UniProt P19793); assay: qHTS assay to identify small molecule agonists of the RXR signaling pathway (AID 1159527); further: nearly all actives have a fitted effect of over 35% in size
Outline: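 Agonist mode; 9-cis retinoic acid positive control. HEK 293T UAS-bla reporter cells, 2% charcoal-stripped FBS, 16 hr compound exposure at 37 C/5% CO2. LiveBLAzer B/G FRET substrate 2 hr RT; ex 405, em 460/530 nm.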

Sequence of Retinoic acid receptor RXR-alpha (Homo sapiens) (P19793 whole entry, looked up): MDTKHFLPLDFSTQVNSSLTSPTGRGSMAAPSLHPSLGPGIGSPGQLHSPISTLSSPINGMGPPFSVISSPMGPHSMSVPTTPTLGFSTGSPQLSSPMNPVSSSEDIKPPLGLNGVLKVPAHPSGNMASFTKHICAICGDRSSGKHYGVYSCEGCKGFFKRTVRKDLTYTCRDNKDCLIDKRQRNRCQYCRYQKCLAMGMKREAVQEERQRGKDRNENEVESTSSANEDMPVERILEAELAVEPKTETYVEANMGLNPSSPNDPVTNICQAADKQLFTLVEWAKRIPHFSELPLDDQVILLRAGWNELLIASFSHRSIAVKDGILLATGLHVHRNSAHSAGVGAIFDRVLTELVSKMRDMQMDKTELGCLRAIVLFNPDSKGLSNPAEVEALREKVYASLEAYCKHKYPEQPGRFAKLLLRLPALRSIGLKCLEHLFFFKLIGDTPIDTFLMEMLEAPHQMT

Clc1cc(Cl)c(-c2cc(Cl)c(Cl)cc2Cl)cc1Cl
Potency [1]: inactive
Potency [2]: inactive
Potency [3]: inactive
Potency [4]: inactive
Potency [5]: inactive
Potency [6]: inactive
Potency [7]: inactive

O=[N+]([O-])c1ccc(CCl)cc1
Potency [1]: inactive
Potency [2]: inactive
Potency [3]: inactive
Potency [5]: inactive
Potency [6]: inactive
Potency [7]: inactive
Potency [8]: inactive

[C-]1=CC=CC1.[Cl][Zr+2][Cl].c1cc[cH-]c1
Potency [1]: inactive
Potency [2]: inactive
Potency [3]: inactive
Potency [4]: inactive
Potency [5]: inactive
Potency [6]: inactive
Potency [7]: inactive
Potency [8]: inactive

O.O.O.O.O.O.O=S(=O)([O-])[O-].[Ni+2]
Potency [1]: inactive
Potency [2]: inactive
Potency [3]: inactive
Potency [4]: inactive
Potency [5]: inactive
Potency [7]: inactive
Potency [8]: inactive
Potency [9]: inactive

O=[N+]([O-])[O-].[Tl+]
Potency [2]: inactive
Potency [3]: inactive
Potency [4]: inactive
Potency [5]: inactive
Potency [7]: inactive
Potency [8]: inactive
Potency [9]: inactive

CC(O)C(=O)[O][Hg][c]1ccccc1 (stereo unspecified)
Potency [1]: 1230 nM (active)
Potency [2]: 1740 nM (active)
Potency [4]: 1100 nM (active)
Potency [5]: 1370 nM (active)
Potency [6]: 486 nM (active)
Potency [7]: 2450 nM (active)

CC(Cc1ccc(O)cc1)NCC(O)c1cc(O)cc(O)c1 (stereo unspecified)
Potency [1]: inactive
Potency [3]: inactive
Potency [4]: inactive
Potency [5]: inactive
Potency [6]: inactive
Potency [7]: inactive

ClC(Cl)C(Cl)(Cl)Cl
Potency [1]: inactive
Potency [2]: inactive
Potency [3]: inactive
Potency [4]: inactive
Potency [5]: inactive
Potency [7]: inactive
Potency [8]: inactive
Potency [9]: inactive

COP(=S)(OC)Oc1nc(Cl)c(Cl)cc1Cl
Potency [1]: inactive
Potency [2]: inactive
Potency [3]: inactive
Potency [4]: inactive
Potency [7]: inactive

Oc1ccc([C@H]2CNCc3c2ccc(O)c3O)cc1O
Potency [1]: inactive
Potency [2]: inactive
Potency [3]: inactive
Potency [4]: inactive
Potency [7]: inactive
Potency [8]: inactive
Potency [9]: inactive

CNC(C)(C)Cc1ccccc1
Potency [1]: inactive
Potency [2]: inactive
Potency [3]: inactive
Potency [4]: inactive
Potency [5]: inactive
Potency [7]: inactive
Potency [8]: inactive
Potency [9]: inactive

CCCCc1ccccc1
Potency [1]: inactive
Potency [2]: inactive
Potency [4]: inactive
Potency [5]: inactive
Potency [7]: inactive

O=C(Cl)c1ccccc1F
Potency [1]: inactive
Potency [2]: inactive
Potency [3]: inactive
Potency [4]: inactive
Potency [7]: inactive
Potency [8]: inactive

CC[N+]1(CC)CCC(OC(=O)C(O)(c2ccccc2)c2ccccc2)C1 (stereo unspecified)
Potency [1]: inactive
Potency [2]: inactive
Potency [3]: inactive
Potency [4]: inactive
Potency [7]: inactive
Potency [8]: inactive
Potency [9]: inactive

CC(C)=CCN1CC[C@@]2(C)c3cc(O)ccc3C[C@@H]1[C@@H]2C
Potency [1]: inactive
Potency [2]: inactive
Potency [3]: inactive
Potency [4]: inactive
Potency [7]: inactive
Potency [8]: inactive

CC(=O)[O][Sn]([c]1ccccc1)([c]1ccccc1)[c]1ccccc1
Potency [1]: 87.1 nM (active)
Potency [2]: 219 nM (active)
Potency [4]: 13800 nM (active)
Potency [5]: 96.9 nM (active)
Potency [7]: 3890 nM (active)

From PubChem BioAssay (Tox21)
